Compound activity from PubChem.
KB-V1 cytotox: kills drug-selected multidrug resistant KB-V1 cells; KB-V1 MDR cells viability, CellTiter-Glo, 72 h; Potency, µM (doses to about 46.1 µM), most hits filed as cytotoxic; 400,000 compounds, 3.4% hits; AID 1347076; further: nearly all actives have a fitted effect of over 60% in size
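KB-V1 cells (P-gp-expressing MDR subline of KB-3-1) in phenol-red-free DMEM with 10% FBS were exposed to library compounds over a concentration series for 72 h at 37 degrees C. Viability read by CellTiter-Glo luminescence; concentration-effect curves fitted after normalization.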
HT1080 IDH1KD tx: kills HT-1080 cells with IDH1 knockdown. HT-1080 IDH1 knockdown viability, ATP luminescence, 48 h. 360,000 compounds, 2% hits. Potency, µM (doses to about 46.1 µM), usual class: cytotoxic. AID 686971
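Knockdown cells (IDH1KD HT-1080) received compounds 2 h after plating at 750 cells/well and were kept 48 h at 37 °C in 5% FBS RPMI. A CellTiter-Glo luminescence read gave % activity for curve fitting.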
MCF10A rereplic: induces DNA re-replication in MCF 10a normal breast cells. MCF 10A DNA re-replication, Hoechst nuclear intensity, 48 h. Potency, µM (top dose mostly 46.1 µM), actives largely listed as activators. 350,000 compounds, 2.9% hits; further: nearly all actives have a fitted effect of over 50% in size
HT1080-NT tox: kills 2HG-producing HT-1080-NT fibrosarcoma cells; HT-1080-NT fibrosarcoma viability, CellTiter-Glo ATP luminescence, 48 h; Potency, µM (highest dose often 46.1 µM), usual class: cytotoxic; 360,000 compounds, 1.6% hits; AID 686970;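 further: NT is the 2HG producing partner of a matched IDH1 knockdown line; nearly all actives have a fitted effect of over 55% in size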
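Fibrosarcoma NT cells, 750 per well in 5% FBS RPMI, were exposed to compound for 48 hours. Viability: CellTiter-Glo luminescence.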
KB-3-1 tox: KB-3-1 parental cell cytotoxicity; KB-3-1 viability, CellTiter-Glo ATP luminescence, 72 h; Potency, µM (series often up to 46.1 µM), hits mostly cytotoxic; 400,000 compounds, 1.4% hits; further: nearly all actives have a fitted effect of over 60% in size
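Viability of parental KB-3-1 cells, measured by CellTiter-Glo luminescence, followed a 72 h incubation at 37 °C with pinned compounds in phenol-red-free DMEM containing 10% FBS.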
SW480 rereplic: inducers of DNA re-replication in SW480 colon cancer cells. SW480 DNA re-replication, Hoechst DNA content imaging, 48 h. Potency, µM (highest dose often 46.1 µM), usual class: activators. 340,000 compounds, 1.8% hits. AID 624297; further: nearly all actives have a fitted effect of over 55% in size
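SW480 cells exposed to compounds for 48 hr at 37 C, 5% CO2, then Hoechst-stained 40 min. Nuclear DNA content imaged by fluorescence scanning (405 nm excitation, 500-530 nm emission); re-replication scored as increased high-intensity nuclei.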
Numbers stand for hits. Most compounds without a hit are left out; they make up all but 8% or so of the library. The call rests on the fitted dose curve; in most records, active means well fitted curve in the direction sought with a large enough effect; inconclusive means small, poorly fitted or top-dose-only effect, or another doubt; inactive means no such curve, though single readings can be large; an effect the other way counts as inactive or inconclusive.

For CCc1cccc2c(C(=O)COC(=O)c3c(C)noc3C)c[nH]c12 the results were KB-V1 cytotox inconclusive, HT1080 IDH1KD tx inconclusive, MCF10A rereplic 23.1µM, HT1080-NT tox inconclusive, KB-3-1 tox inactive and SW480 rereplic inconclusive.
For COC(=O)c1ccc(C23CC4(C2)[C@H](CN(Cc2ccc(C(F)(F)F)cc2)[C@@H]4c2ccccc2)C3c2ccc(Cl)nc2)cc1 (stereo partly drawn) the results were KB-V1 cytotox inactive, HT1080 IDH1KD tx inactive, MCF10A rereplic inactive, HT1080-NT tox inactive, KB-3-1 tox inactive and SW480 rereplic inactive.
For O=S(=O)(c1ccc(Cl)cc1)N1CN(CC2CCCO2)c2nc3ccccc3nc21 (stereo not drawn) the results were KB-V1 cytotox inactive, HT1080 IDH1KD tx inactive, MCF10A rereplic inactive, HT1080-NT tox inactive, KB-3-1 tox inactive and SW480 rereplic inactive.
`Cn1nnnc1SCCNCc1cc(Cl)ccc1OCc1ccccc1` gave KB-V1 cytotox 5.2µM, HT1080 IDH1KD tx inactive, MCF10A rereplic inconclusive, HT1080-NT tox inactive, KB-3-1 tox inactive and SW480 rereplic inactive.
COc1ccc(-n2ncc3c(=O)n(CC(=O)NC(C)C)cnc32)cc1 was read as KB-V1 cytotox inactive, HT1080 IDH1KD tx inactive, MCF10A rereplic 0.92µM, HT1080-NT tox inactive, KB-3-1 tox inactive and SW480 rereplic inactive.
For O=S(=O)(c1cccs1)N1CCN(CC(O)COc2cc(Cl)ccc2Cl)CC1 (stereo not drawn) the results were KB-V1 cytotox 8.2µM, HT1080 IDH1KD tx inconclusive, MCF10A rereplic inconclusive, HT1080-NT tox inactive, KB-3-1 tox inconclusive and SW480 rereplic inactive.
For Cc1cccc(C)c1Nc1nnc(SC/C(O)=C(\C#N)c2nc3ccccc3[nH]2)s1 the results were KB-V1 cytotox inactive, HT1080 IDH1KD tx inactive, MCF10A rereplic inconclusive, HT1080-NT tox inactive, KB-3-1 tox inactive and SW480 rereplic inconclusive.
`COc1ccc(CCNC(=O)CCNC(=O)N2CC(=O)Nc3ccccc32)cc1OC` gave KB-V1 cytotox inactive, HT1080 IDH1KD tx inactive, MCF10A rereplic inactive, HT1080-NT tox inactive, KB-3-1 tox inactive and SW480 rereplic inactive.
Screening CCOc1cc(/C=C2\CCCC(C(=O)C(F)(F)F)=C2O)ccc1O returned KB-V1 cytotox inactive, HT1080 IDH1KD tx inconclusive, MCF10A rereplic 18.4µM, HT1080-NT tox inconclusive, KB-3-1 tox inactive and SW480 rereplic inconclusive.
`Cc1ccc2[nH]c3c(c2c1)CCCC3=O` gave KB-V1 cytotox 1.8µM, HT1080 IDH1KD tx inactive, MCF10A rereplic inactive, HT1080-NT tox inactive, KB-3-1 tox 1.8µM and SW480 rereplic inactive.
`CN(C)CCCNc1ncnc2ccc(-c3ccc4c(c3)OCO4)cc12` gave KB-V1 cytotox inactive and KB-3-1 tox inactive.
`COc1ccccc1NC(=O)C1=C(C)Nc2nc3ccccc3n2C1c1cccc(Br)c1` (stereo not drawn) gave KB-V1 cytotox inactive and KB-3-1 tox inactive.
For CCn1c2ccccc2c2cc(NC(=O)COc3ccc(C)c(C)c3)ccc21 the results were KB-V1 cytotox inactive and KB-3-1 tox inactive.
Cc1ccccc1NC(=S)N=Nc1c(O)n(C)c2ccc(S(=O)(=O)N3CCOCC3)cc12 was read as KB-V1 cytotox inconclusive, HT1080 IDH1KD tx 21µM, MCF10A rereplic inactive, HT1080-NT tox inconclusive, KB-3-1 tox inconclusive and SW480 rereplic inconclusive.
`COC1=CC(=O)OC(c2cccc(C(F)(F)F)c2)C1` (stereo not drawn) gave KB-V1 cytotox inactive, HT1080 IDH1KD tx inactive, HT1080-NT tox inactive and KB-3-1 tox inactive.
`OC(CN1CCCCC1)Cn1c2ccc(Cl)cc2c2cc(Cl)ccc21` (stereo not drawn) gave KB-V1 cytotox inconclusive, HT1080 IDH1KD tx inconclusive, MCF10A rereplic inconclusive, HT1080-NT tox 20.6µM, KB-3-1 tox inconclusive and SW480 rereplic inconclusive.
For NC(=S)N/N=C\c1ccc(-c2cccc(Cl)c2Cl)o1 the results were KB-V1 cytotox 1.3µM, HT1080 IDH1KD tx inactive, MCF10A rereplic inconclusive, HT1080-NT tox inactive, KB-3-1 tox 5.8µM and SW480 rereplic inactive.
